Measured values reported in PubChem BioAssay (NCATS).
Results filed as inconclusive are left out. The source made the active and inactive calls. The call rests on the fitted dose curve; in most records, active means well fitted cell-killing curve with a large enough effect; inconclusive means small, poorly fitted or top-dose-only effect, or effect the other way; inactive means no such curve, though single readings can be large or run the other way.

test: Quantitative High-Throughput drug screen in 47 multiple myeloma cell lines against the NCATS MIPE library collection: OPM1_PLB cell viability assay (AID 1918989); conditions: CellTiter-Glo, 48 h; series mostly up to 45.8 µM; further: nearly all actives have a fitted effect of over 40% in size
Excerpt: PI: Beverly A. Mock Ph.D.
Laboratory of Cancer Biology and Genetics,
Center for Cancer Research, National Cancer Institute,
National Institute of Health, Bethesda, Maryland
Drug resistance and disease progression are common in multiple myeloma (MM) patients, underscoring the need for new therapeutic combinations. […] We hypothesized that effective combinations would reduce MYC expression and enhance p16 activity. […] These preclinical data identify potentially useful drug combinations for evaluation in drug-resistant MM and reveal potential mechanisms of combined drug sensitivity.
Described herein is the primary MIPE qHTS used to cherrypick compounds. Validated compounds were then further tested for potential synergistic activiy.
[1] Peat TJ, Gaikwad SM, Dubois W, Gyabaah-Kessie N, Zhang S, Gorjifard S, Phyo Z, Andres M, Hughitt VK, Simpson RM, Miller MA, Girvin AT, Taylor A, Williams D, D'Antonio N, Zhang Y, Rajagopalan A, Flietner E, Wilson K, Zhang X, Shinn P, Klumpp-Thomas C, McKnight C, Itkin Z, Chen L, Kazandijian D, Zhang J, Michalowski AM, Simmons JK, Keats J, Thomas CJ, Mock BA. Drug combinations identified by high-throughput screening promote cell cycle transition and upregulate Smad pathways in myeloma. Cancer Lett. 2023 Aug 1;568:216284. doi: 10.1016/j.canlet.2023.216284. Epub 2023 Jun 24. PMID: 37356470; PMCID: PMC10408729.
SEQUENCE No. (e.g., 1, 2, 3, etc.); […] (e.g., Cells, Incubation, Reagent, etc.); VALUE and DESCRIPTION.
1; Cells; 5 uL; white, solid bottom 1536-well Greiner assay plate.
2; Compounds; 23 nL; Kalypsis pin tool (Wako USA) equipped with a 1536-well pin head to transfer to the assay plates.
3; Incubation; 48 hours; 37C incubation.
4; Reagent;5uL; CellTiter Glo (Promega).
5; Detector; 425V; Luminescence; Viewlux PerkinElmer.
NOTES (numbers refer to Sequence numbers above)
1. The cell-based screening methods employed in this study were like those previously published. Briefly, the corresponding myeloma cell lines were screened in 1,536-well plates with 500 cells, 5-uL per well for inhibition of cell viability (assessed by measuring ATP levels with CellTiterGlo).
2. NCATS MIPE 4.0 library of approved and investigational drugs were added using the Kalypsis pin tool. Wells treated with DMSO only for 100% viability and media only for 0% viability were used as controls.
3. The assay plates were covered and incubated for 48 hours in a 37C, 5% CO2 incubator with controlled humidity.
4. After 48 hours, CellTilter-GloTM luminescent substrate mix (Promega) reagent was added to the assay plate and plates we incubated for 5 min at room temperature.
5. Signal was measured as median relative luminescence units on a ViewLux (PerkinElmer) multiplate reader.
[1] Heske CM, Davis MI, Baumgart JT, Wilson K, Gormally MV, Chen L, Zhang X, Ceribelli M, Duveau DY, Guha R, Ferrer M, Arnaldez FI, Ji J, Tran HL, Zhang Y, Mendoza A, Helman LJ, Thomas CJ. Matrix Screen Identifies Synergistic Combination of PARP Inhibitors and Nicotinamide Phosphoribosyltransferase (NAMPT) Inhibitors in Ewing Sarcoma. Clin Cancer Res. 2017 Dec 1;23(23):7301-7311. doi: 10.1158/1078-0432.CCR-17-1121. Epub 2017 Sep 12. PMID: 28899971; PMCID: PMC6636827.
Potency means the concentration at half of the fitted maximal effect.

Which Potency does the source give for O=C1C(Cl)=C(NCCN2CCOCC2)C(=O)c2ncccc21 here?
Its Potency is 7.43 µM (active).

With CC(C)(C)C(=O)Oc1ccc2c(c1)nc(NC(=O)c1cccc([N+](=O)[O-])c1)n2CCCO as the compound, how does the Potency read?
The Potency was “inactive”.

For NC(=O)c1ccc2nc(-c3ccc(Oc4ccc(Cl)cc4)cc3)[nH]c2c1, which Potency is on record?
The Potency was 6.62 µM (active).

With CO[C@H]1C[C@@H]2CC[C@@H](C)[C@@](O)(O2)C(=O)C(=O)N2CCCC[C@@H]2C(=O)O[C@H]([C@H](C)C[C@@H]2CC[C@H](OCCO)[C@H](OC)C2)CC(=O)[C@H](C)C=C(C)[C@@H](O)[C@@H](OC)C(=O)[C@H](C)C[C@H](C)C=CC=CC=C1C as the compound, how does the Potency read?
Its Potency is 1.05 µM (active).

Which Potency does the source give for Cc1cnc(C(=O)O)c[n+]1[O-] here?
Its Potency is “inactive”.

For Clc1cc(Cl)cc(CNc2ncncc2-c2ccc3c(c2)OCO3)c1, which Potency is on record?
Its Potency is 20.9 µM (active).

With N[C@H](CSC(c1ccccc1)(c1ccccc1)c1ccccc1)C(=O)O as the compound, how does the Potency read?
The Potency was 5.9 µM (active).

Which Potency does the source give for CN(C)c1cc(NC(=O)CNC(C)(C)C)c(O)c2c1C[C@@H]1C[C@H]3[C@H](N(C)C)C(=O)C(C(N)=O)=C(O)[C@@]3(O)C(=O)C1=C2O here?
The Potency was “inactive”.

For CC(C)C[C@H](CC(=O)O)C(=O)N[C@@H](Cc1c[nH]c2ccccc12)C(=O)N[C@@H](C)c1ccccc1, which Potency is on record?
The Potency was “inactive”.

With COc1cc2c(cc1OC)CN(CCc1ccc(NC(=O)c3cc(OC)c(OC)cc3NC(=O)c3cnc4ccccc4c3)cc1)CC2 as the compound, how does the Potency read?
The Potency was 14.8 µM (active).

Which Potency does the source give for Cc1ccc(Nc2cc(-c3cccc(N4C(=O)c5ccccc5C4=O)c3)ncn2)cc1NS(C)(=O)=O here?
Its Potency is 23.5 µM (active).

With NC[C@@H]1O[C@@H](O[C@H]2[C@@H](O)[C@H](O[C@@H]3[C@@H](O)[C@@H](N)C[C@H](N)[C@H]3O[C@H]3O[C@H](CN)[C@@H](O)[C@@H](O)[C@H]3N)O[C@H]2CO)[C@H](N)[C@@H](O)[C@@H]1O as the compound, how does the Potency read?
The Potency was “inactive”.

Which Potency does the source give for Cc1nnc(C(C)C)n1C1C[C@H]2CC[C@@H](C1)N2CC[C@H](NC(=O)C1CCC(F)(F)CC1)c1ccccc1 (stereo not given in full) here?
The Potency was “inactive”.

With CN1[C@@H]2CCC[C@@H]1CC(NC(=O)c1nn(C)c3ccccc13)C2 (stereo not given in full) as the compound, how does the Potency read?
Its Potency is “inactive”.

With CCN(CC)CCOc1ccc(C(=C(Cl)c2ccccc2)c2ccccc2)cc1 as the compound, how does the Potency read?
Its Potency is “inactive”.

For N#C[C@H]1C[C@H]2C[C@@H]2N1C(=O)[C@@H](N)C12CC3CC(CC(O)(C3)C1)C2, which Potency is on record?
Its Potency is “inactive”.

With C=C1C(=O)[C@@]23C(CC[C@@H]1[C@H]2O)[C@@]12CO[C@]3(O)[C@@H](O)[C@@H]1C(C)(C)CC[C@@H]2O (stereo not given in full) as the compound, how does the Potency read?
The Potency was 3.72 µM (active).

Which Potency does the source give for Oc1ccc(C2CCN(c3ccnc4ccccc34)CC2)cc1O here?
The Potency was 16.6 µM (active).

Which Potency does the source give for O=C(NCc1ccncc1)C12C[C@H]3C[C@@H](C1)CC(c1ccc(Cl)cc1)(C3)C2 here?
Its Potency is 18.7 µM (active).

Which Potency does the source give for C=C1C(=O)OC2C=C(C)CCC=C(C)CCC12 (stereo not given) here?
The Potency was 18.7 µM (active).

With CC(C)(Cc1ccc2ccccc2c1)NC[C@@H](O)COc1cccc(Cl)c1C#N as the compound, how does the Potency read?
Its Potency is 6.62 µM (active).

Which Potency does the source give for CC(C)=CC[C@@H](O)C1=CC(=O)c2c(O)ccc(O)c2C1=O here?
Its Potency is 16.6 µM (active).

For Cc1ccc(C(=O)Nc2cccc(C(F)(F)F)c2)cc1Nc1nc(-c2cccnc2)nc2c1cnn2C, which Potency is on record?
Its Potency is 8.33 µM (active).

With CCOC(=O)C1=C(N)Oc2ccc(Br)cc2C1C(C#N)C(=O)OCC (stereo not given) as the compound, how does the Potency read?
Its Potency is 23.5 µM (active).

For CC1(C)CCC[C@@]2(C)[C@@H]1CC[C@@]1(C)OC(=O)C[C@H]21, which Potency is on record?
Its Potency is “inactive”.

For NC1CCC(Nc2nc(Nc3ccc(C(=O)N4CCCCC4)cc3)c3ncn(-c4cccc(F)c4)c3n2)CC1 (stereo not given), which Potency is on record?
The Potency was “inactive”.

Which Potency does the source give for CCCCCCCCCCCC1=C(O)C(=O)C=C(O)C1=O here?
The Potency was 3.72 µM (active).

For Clc1ccc(-c2nc3sccn3c2C=NOCc2ccc(Cl)c(Cl)c2)cc1, which Potency is on record?
The Potency was “inactive”.

With O=c1c(-c2ccc(O)cc2)coc2cc(OC3O[C@H](CO)[C@H](O)[C@H](O)[C@H]3O)cc(O)c12 (stereo not given in full) as the compound, how does the Potency read?
The Potency was 7.43 µM (active).

Which Potency does the source give for O=C(Nc1ccccc1-c1cn2c(CN3CCNCC3)csc2n1)c1cnc2ccccc2n1 here?
Its Potency is 8.33 µM (active).

Which Potency does the source give for O=c1cc(-c2cccc3c2Sc2ccccc2S3)oc(N2CCOCC2)c1 here?
Its Potency is 26.4 µM (active).

For NC(=O)c1cccc2[nH]c(-c3ccc([C@H]4CCCN4)cc3F)nc12, which Potency is on record?
Its Potency is 14.8 µM (active).

Which Potency does the source give for C[C@]12CC[C@@H]3c4ccc(O)cc4C[C@@H](CCCCCCCCCS(=O)CCCC(F)(F)C(F)(F)F)[C@H]3[C@H]1CC[C@H]2O (stereo not given in full) here?
Its Potency is “inactive”.

With O=C1C[C@@H](c2ccc(O)cc2)Oc2cc(O)cc(O)c21 as the compound, how does the Potency read?
Its Potency is “inactive”.

Which Potency does the source give for Cc1ccc([C@@H]2O[C@H](CO)[C@@H](O)[C@H](O)[C@@H]2O)cc1Cc1ccc(-c2ccc(F)cc2)s1 here?
The Potency was 20.9 µM (active).

Which Potency does the source give for CC(=O)OC1C(C)OC(Oc2c(-c3ccc(O)cc3)oc3cc(O)cc(O)c3c2=O)C(O)C1OC(C)=O (stereo not given) here?
Its Potency is 10.5 µM (active).

For O=C(NC1CCOCC1)c1ccc(-c2cc(-c3cn[nH]c3-c3ccccn3)ccn2)cc1, which Potency is on record?
The Potency was “inactive”.

For CCOc1ccc(Nc2nc(-c3c(C)nc4ccccn34)cs2)cc1, which Potency is on record?
The Potency was 0.0066 µM (active).

For COCCOc1nc(-c2ccc(Cl)c(Cl)c2)n(-c2ccc(NC(=O)CCl)cc2)n1, which Potency is on record?
Its Potency is 20.9 µM (active).

With CC(C)C(=O)Oc1ccc(CO)cc1[C@H](CCN(C(C)C)C(C)C)c1ccccc1 as the compound, how does the Potency read?
The Potency was “inactive”.
